An excerpt weighted towards active compounds, which were near 18% of everything screened.
TDP1 cell CPT: growth inhibition of DT40 Tdp1-/-;hTDP1 cells with camptothecin (screen for TDP1 inhibitors); chicken DT40 Tdp1-/-;hTDP1 cells + 20 nM CPT, ATP luminescence, 48 h; Potency, µM (series often up to 46.2 µM), for the others: at the highest dose activity change, negative = growth inhibition, usual class: inhibitors; 420,000 tested, 12% active; also: potency is read from the fitted curve at half-maximal effect; nearly all actives have a fitted effect of over 55% in size
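Chicken DT40 Tdp1-/- cells stably complemented with human TDP1 were seeded at 400 cells/well in medium containing 20 nM camptothecin, exposed to pin-transferred compounds, and grown at 37 °C for at least 48 hr. Viability was read as ATP luminescence.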
TDP1 inh: inhibitors of human tyrosyl-DNA phosphodiesterase TDP1. Q9NUW8. recombinant TDP1, AlphaScreen DNA substrate cleavage. Potency, µM (series often up to 130 µM), inactives show at the top dose activity change, negative = inhibition, most hits filed as inhibitors. 350,000 tested, 0.28% active. AID 485290; also: potency is read from the fitted curve at half-maximal effect; nearly all actives have a fitted effect of over 40% in size
Target sequence (Q9NUW8 whole entry, looked up): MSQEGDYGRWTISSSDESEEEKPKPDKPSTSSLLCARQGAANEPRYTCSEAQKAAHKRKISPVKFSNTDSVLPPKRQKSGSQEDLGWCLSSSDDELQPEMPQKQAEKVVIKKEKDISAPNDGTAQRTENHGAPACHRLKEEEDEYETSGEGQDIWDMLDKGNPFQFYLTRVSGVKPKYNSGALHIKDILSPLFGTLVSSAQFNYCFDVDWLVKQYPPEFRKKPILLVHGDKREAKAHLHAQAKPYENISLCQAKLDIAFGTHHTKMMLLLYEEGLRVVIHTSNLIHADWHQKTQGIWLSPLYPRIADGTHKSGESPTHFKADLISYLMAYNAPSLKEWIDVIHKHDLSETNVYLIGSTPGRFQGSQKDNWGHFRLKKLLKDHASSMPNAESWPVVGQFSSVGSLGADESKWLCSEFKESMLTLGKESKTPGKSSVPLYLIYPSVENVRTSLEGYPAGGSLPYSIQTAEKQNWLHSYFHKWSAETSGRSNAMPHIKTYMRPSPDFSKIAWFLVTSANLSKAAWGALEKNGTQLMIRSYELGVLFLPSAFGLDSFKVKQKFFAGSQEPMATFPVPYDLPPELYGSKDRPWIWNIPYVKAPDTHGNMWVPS
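AlphaScreen read-out: signal falls as enzyme removes the 3' tyrosine-FITC from a 5'-biotinylated DNA oligo (15 nM, 5 min, RT). Enzyme was E. coli-made recombinant Tdp1 at 1 nM, exposed to compound for 15 min beforehand; beads 10 ug/ml, 10 min.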
Six1-Eya2 blk: Six1/Eya2 interaction inhibition | Q15475+O00167 | AlphaScreen GST-Six1/His-Eya2 binding, biochemical; stronger effect = lower value | activity change, % (no concentration beside the values) | 360,000 tested, 0.56% active | AID 651725; in the data active = activity change below about -65%; inconclusive = mostly about -30% to -63%
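Homogeneous AlphaScreen proximity assay pairing GST-Six1 with His-tagged Eya2 (added as 5X mix: 250 nM and 500 nM) in 50 mM Tris pH 8.0, 300 mM NaCl, 1 mM TCEP. Glutathione donor and nickel acceptor beads; 1 h, 37 °C, dark.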
DT40 TDP1 no CPT: qHTS for Inhibitors of human tyrosyl-DNA phosphodiesterase 1 (TDP1): qHTS in cells in absence of CPT; DT40 Tdp1-/- hTDP1 cells, no CPT, ATP luminescence, 48 h; Potency, µM (top dose mostly 46.2 µM), inactives show top-dose activity change, negative = growth inhibition, most hits filed as inhibitors; 420,000 tested, 15% active; also: potency is read from the fitted curve at half-maximal effect; nearly all actives have a fitted effect of over 55% in size
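Camptothecin absent (DMSO only). Human TDP1-complemented DT40 knockout cells, 400 cells/well, 37 °C for minimum 48 hr; ATP measured via CellTiter-Glo, 30 min dark incubation, luminescence.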
IL1B secr inh: inhibitors of inflammasome signaling (IL-1 beta secretion); AID 743279; 360,000 tested, 4.7% active; THP-1 LPS/ATP IL-1B secretion, AlphaLISA, 16 h; stronger effect = lower value; activity change, % at 57.5 µM; in the data active = activity change below about -50%; inconclusive = mostly about -30% to -49%
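Secreted IL-1B measured by AlphaLISA bead assay after 16 h compound exposure of THP-1 cells; compounds (final up to 57.5 uM) added 1 h before LPS (250 ng/mL) and ATP (1.25 mM) stimulation; lower signal means less secretion.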
CtBP-E1A blk: blocks the CtBP interaction with E1A | activity change, % (concentration not given with the values) | 340,000 tested, 0.49% active | AlphaScreen GST-E1A/His-CtBP binding, 1536-well; stronger effect = lower value; in the data active = activity change below about -65%; inconclusive = mostly about -30% to -63%
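Homogeneous bead-based format: GST-tagged E1A captured on glutathione donor beads, His-tagged CtBP on nickel acceptor beads; compounds precede bead addition by 2 h at 37 °C.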
The depositor's hits bear a star. Unless noted, calls follow the shape of the dose curve; as a rule, active = well fitted curve in the direction sought with a large enough effect; inconclusive = small, poorly fitted or top-dose-only effect, or another doubt; inactive = no such curve, though single readings can be large; an effect the other way counts as inactive or inconclusive. % is scaled to controls: 0 for no effect and ±100 for the full control effect.

How did O=C(CN1C(=O)CCSc2ccc(S(=O)(=O)N3CCCC3)cc21)Nc1ccccc1Cl do in these assays?
TDP1 cell CPT: inconclusive; TDP1 inh: 3.7%; Six1-Eya2 blk: 1.9; DT40 TDP1 no CPT: inconclusive; IL1B secr inh: 0.0; CtBP-E1A blk: 1.4

Results for O=C1NC(=Nc2ccc(O)cc2)S/C1=C/c1ccco1 ?
TDP1 cell CPT: inconclusive; TDP1 inh: -3.7%; Six1-Eya2 blk: -0.1; DT40 TDP1 no CPT: 18.4µM*; IL1B secr inh: 19.4; CtBP-E1A blk: -3.3

How did CN1C(=O)c2ccccc2C(C(=O)O)C1c1cccc(F)c1 (stereo not drawn) do in these assays?
TDP1 cell CPT: inconclusive; TDP1 inh: -3.1%; Six1-Eya2 blk: 13.2; DT40 TDP1 no CPT: 25.9µM*; IL1B secr inh: 28.3; CtBP-E1A blk: 4.5

How did COc1ccc(OCCN2CCCC2)cc1Nc1nnc(Cl)c(Nc2ccccc2S(C)(=O)=O)n1 do in these assays?
TDP1 cell CPT: inconclusive; Six1-Eya2 blk: -12.6; DT40 TDP1 no CPT: inconclusive; IL1B secr inh: 19.3; CtBP-E1A blk: -14.3

What do the screens show for `Cc1cccc(N2CCN(C(=O)Cn3nc(Cc4cccnc4)c4ccccc4c3=O)CC2)c1C`?
TDP1 cell CPT: 13µM*; TDP1 inh: 9.0%; DT40 TDP1 no CPT: 8.2µM*

Results for COc1ccc(CCNC(=O)c2cnc3sc(N4CCC(C)CC4)nn3c2=O)cc1OC ?
TDP1 cell CPT: 2.59µM*; TDP1 inh: 2.6%; DT40 TDP1 no CPT: 3.66µM*

What do the screens show for `CS(=O)(=O)C1=NSC2=NC(=O)/C(=C\c3cccn3-c3ccc(Cl)cc3)C(=N)N21`?
TDP1 cell CPT: 2.5%; TDP1 inh: 79.4µM*; Six1-Eya2 blk: -22.1; DT40 TDP1 no CPT: 8.5%; IL1B secr inh: 11.2; CtBP-E1A blk: -13.5

What do the screens show for `Fc1ccccc1-c1nc(N2CCCCC2)c2ccccc2n1`?
TDP1 cell CPT: inconclusive; TDP1 inh: -5.3%; Six1-Eya2 blk: 0.2; DT40 TDP1 no CPT: inconclusive; IL1B secr inh: -6.1; CtBP-E1A blk: 10.8

How did O=C(COC(=O)CCC(=O)c1cccs1)Nc1ccc(Cl)cn1 do in these assays?
TDP1 cell CPT: 11.1%; TDP1 inh: 2.6%; Six1-Eya2 blk: 3.1; DT40 TDP1 no CPT: 0.4%; IL1B secr inh: 30.4

Results for COc1ccc(CN2CCS(=O)(=O)CC2)cc1OC ?
TDP1 cell CPT: -28.0%; TDP1 inh: 4.3%; Six1-Eya2 blk: 1.8; DT40 TDP1 no CPT: 19.4%; IL1B secr inh: 44.1; CtBP-E1A blk: 17.4

Results for Cc1cccc(N2CCN(S(=O)(=O)c3ccc4oc(=O)c5ncn(C)c5c4c3)CC2)c1C ?
TDP1 cell CPT: inconclusive; TDP1 inh: 2.5%; DT40 TDP1 no CPT: 16.4µM*

Results for N#CC(=C=[N-])c1nc2ccccc2nc1-[n+]1cccc(NC(=O)c2cccs2)c1 ?
TDP1 cell CPT: 5.8µM*; TDP1 inh: 0.0%; Six1-Eya2 blk: -1.6; DT40 TDP1 no CPT: 6.51µM*; IL1B secr inh: 19.0; CtBP-E1A blk: -1.0

What do the screens show for `CCOc1ccccc1NC(=O)CSc1nnc(CNC(=O)COc2ccc(Cl)cc2)o1`?
TDP1 cell CPT: -16.5%; TDP1 inh: 2.0%; Six1-Eya2 blk: -21.6; DT40 TDP1 no CPT: -19.3%; IL1B secr inh: -22.1; CtBP-E1A blk: 11.1

Results for CCOC(=O)c1sc2ncnc(NCC(c3cccs3)N(C)C)c2c1C (stereo not drawn) ?
TDP1 cell CPT: 29.1µM*; TDP1 inh: -1.0%; Six1-Eya2 blk: -2.3; DT40 TDP1 no CPT: inconclusive; IL1B secr inh: 2.8; CtBP-E1A blk: -9.1

Results for COC(=O)c1ccc(C23CC4(C2)[C@H](CN(Cc2ccc(C(F)(F)F)cc2)[C@@H]4c2ccccc2)C3c2ccc(Cl)nc2)cc1 (stereo partly drawn) ?
TDP1 cell CPT: 9.2µM*; TDP1 inh: 6.9%; Six1-Eya2 blk: 4.6; DT40 TDP1 no CPT: 10.3µM*; IL1B secr inh: 0.0; CtBP-E1A blk: -4.8

What do the screens show for `CCC(C(=O)OCC(=O)Nc1c(C)n(C)n(-c2ccccc2)c1=O)c1ccccc1` (stereo not drawn)?
TDP1 cell CPT: -18.9%; TDP1 inh: 0.0%; Six1-Eya2 blk: 3.8; DT40 TDP1 no CPT: -12.0%; IL1B secr inh: 27.5; CtBP-E1A blk: 2.0

What do the screens show for `CSc1ccc(CCNC(=O)c2ccc(-n3c(C)cc4c3CCCC4)cc2)cc1`?
TDP1 cell CPT: 20.6µM*; TDP1 inh: 9.9%; DT40 TDP1 no CPT: 18.4µM*

How did COc1ccc(Br)cc1CNC(=O)Cc1cccs1 do in these assays?
TDP1 cell CPT: 18.1%; Six1-Eya2 blk: 8.3; DT40 TDP1 no CPT: -5.0%; IL1B secr inh: -21.5; CtBP-E1A blk: 8.9

Results for N#C/C(=C(/O)CSc1nnc(Cc2cccs2)n1C1CCCCC1)c1nc2ccccc2[nH]1 ?
TDP1 cell CPT: -19.6%; TDP1 inh: 1.0%; Six1-Eya2 blk: -13.5; DT40 TDP1 no CPT: inconclusive; IL1B secr inh: 31.7; CtBP-E1A blk: -12.4

How did Cc1ccc(C)c(CN2CCCNC2=O)c1 do in these assays?
TDP1 cell CPT: 7.3%; TDP1 inh: 2.9%; Six1-Eya2 blk: -2.1; DT40 TDP1 no CPT: -0.6%; IL1B secr inh: 2.6; CtBP-E1A blk: 3.4

How did CCOc1ccc(-c2nc(CN3CCCC(C(=O)N4CCOCC4)C3)c(C)o2)cc1 (stereo not drawn) do in these assays?
TDP1 cell CPT: -21.4%; TDP1 inh: 3.3%; Six1-Eya2 blk: 6.9; DT40 TDP1 no CPT: -3.4%; IL1B secr inh: 42.3; CtBP-E1A blk: -6.1

Results for CC(C)CCn1nc(C(=O)OCC(=O)NC(C)c2ccccc2)c2ccccc2c1=O (stereo not drawn) ?
TDP1 cell CPT: -3.9%; Six1-Eya2 blk: -9.1; DT40 TDP1 no CPT: -19.2%; IL1B secr inh: 18.1; CtBP-E1A blk: 3.1

How did CCN(CC)CCOCCOc1cc(C)c(Cl)c(C)c1 do in these assays?
TDP1 cell CPT: 23.1µM*; TDP1 inh: 1.8%; Six1-Eya2 blk: -0.6; DT40 TDP1 no CPT: 17.8µM*; IL1B secr inh: -4.3; CtBP-E1A blk: 7.6

Results for Cn1c(Cn2nnc3ccccc32)nnc1SCC(=O)N1c2ccccc2Sc2ccccc21 ?
TDP1 cell CPT: 13µM*; TDP1 inh: 9.6%; Six1-Eya2 blk: -25.1; DT40 TDP1 no CPT: 16.4µM*; IL1B secr inh: -3.4; CtBP-E1A blk: 0.0

Assay outcomes (PubChem BioAssay)
